# According to PubChem BioAssay (NCI):
# Compounds without any hit were thinned out: in the full panel of roughly 79,000, 15% have a hit. Calls of active or inactive are those of the source. Cut-off read from the data, not from the text of the source: active = growth inhibition above about 70%; inactive = the rest.
# Experiment: NCI Yeast Anticancer Drug Screen. Data for the rad50 strain (AID 155);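 note: 0% = growth of vehicle-only cultures of the same strain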
# Details: S. cerevisiae rad50 strain growth inhibition; at 50.0 µM; active compounds read high
# In short: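 Yeast carrying a defined DNA repair defect were exposed to test compounds, and growth was compared with vehicle-treated controls to give percent inhibition.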
row,SMILES,growth inhibition
1,CCCCCCOC(=O)Nc1ccc(S(=O)(=O)N2CCCCC2)cc1,35.5% (inactive)
2,CCCCCCCCCCCOc1cccc(N2C(N)=NC(N)=NC2(C)C)c1,98.8% (active)
3,O=Nc1c(NO)c2ccccc2c2ccccc12,99.1% (active)
4,CCCCCCCCCCCCCCCCOS(=O)(=O)O,98% (active)
5,CCCCCCCCCCCCCCCCCC[N+](C)(C)Cc1ccc(C[N+](C)(C)CCCCCCCCCCCCCCCCCC)cc1,1.5% (inactive)
6,NNc1ccc2ccccc2n1,87.5% (active)
7,Cc1cc(NC(=S)SCc2ccc(F)cc2)c([N+](=O)[O-])cc1C,98.7% (active)
8,COC(=O)/C(=C\c1cn(C(C)=O)c2ccccc12)P(=O)(OC)OC,41.8% (inactive)
9,O=C(Nc1ccccc1)c1ccccc1O,86.2% (active)
10,CC(=O)c1c2c(cc3c1CC1(Cc4ccccc4C1=O)C3)CCC2 (centres undefined),36.7% (inactive)
11,CC(=O)c1c(-c2ccco2)c(C#N)c(=S)n(C2OC(CO)C(O)C(O)C2O)c1-c1ccccc1 (centres undefined),32.9% (inactive)
12,CC1(C)OC2C(CO)OC(n3ncc(=S)[nH]c3=O)C2O1 (centres undefined),-10.5% (inactive)
13,C=C(C)C1CC/C(C)=C/CCC2(C)OC2CC/C(CO)=C\C1O (centres undefined),91.1% (active)
14,CC(C)CCSc1ncnc2nc[nH]c12,48.1% (inactive)
15,COC(=O)C1(Cc2ccc3c(c2)CCC3)Cc2ccc3c(c2C1O)CCC3 (centres undefined),94.6% (active)
16,Nc1ccc(C(=O)NN2C(=O)C(Cl)C2c2cc(Br)cc(Br)c2O)cc1 (centres undefined),96.2% (active)
17,COc1ccc(SC2=C(N(C)C(C)=O)C(=O)c3ccccc3C2=O)cc1,99.5% (active)
18,O=[N+]([O-])c1ccc(N/N=C/CCCCCCCCCCBr)c([N+](=O)[O-])c1,24.8% (inactive)
19,O=C(c1ccccc1)c1cccc2ccccc12,56.2% (inactive)
20,O=S1(=O)CCc2ccccc2C(Br)C1Br (centres undefined),100% (active)
21,CC(/C=N/NS(=O)(=O)c1ccc(C)cc1)=C(c1ccccc1)c1ccccc1,81.2% (active)
22,Cc1cc(CC(O)(C(F)(F)F)C(F)(F)F)cc(CC(O)(C(F)(F)F)C(F)(F)F)n1,99.2% (active)
23,O=S(=O)(c1cc(Cl)c(Cl)cc1Cl)N(CCCCCN(S(=O)(=O)c1cc(Cl)c(Cl)cc1Cl)S(=O)(=O)c1cc(Cl)c(Cl)cc1Cl)S(=O)(=O)c1cc(Cl)c(Cl)cc1Cl,98.6% (active)
24,O=c1cc(-c2ccccc2)oc2ccc(-c3ccc4oc(-c5ccccc5)cc(=O)c4c3)cc12,37.3% (inactive)

# Experiment: NCI Yeast Anticancer Drug Screen. Data for the mec2-1 strain (AID 157)
# Details: S. cerevisiae mec2-1 strain, at 5.0 µM (retest, dose inferred, filed as 0.5), active compounds read high
# In short: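 Mutant yeast (mec2-1) grown with compound; growth inhibition relative to vehicle control reported.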
row,SMILES,growth inhibition
1,COC(=O)C1C(c2ccccc2)=N[C@@H](c2ccccc2)[C@H]1C(=O)OC (some centres undefined),3% (inactive)
2,CCCCCCCCCC(C)CC(=O)NCCCN(C)CCCCN(C)C (centres undefined) (tested in a mixture with another compound),26% (inactive)
3,Cc1ccc(N=C2SC(=S)N(CCC[N+](C)(C)C)C2=Nc2ccc(C)cc2)cc1,-18% (inactive)
4,N#CSc1ccc(O)c2ccccc12,64% (inactive)
5,CCCCCC1OC(CCCCC)OC(CCCCC)O1 (centres undefined),13% (inactive)
6,ClC1(c2ccccc2)c2ccccc2-c2ccccc21,4% (inactive)
7,CCN(CC)c1ccc(NC(CC(O)c2ccccc2)c2ccccc2)cc1 (centres undefined),-3% (inactive)
8,CCCCCCC[n+]1ccc(C(=O)c2ccccc2)cc1,100% (active)
9,O=c1[nH][nH]c(=O)c2c1nc(SCc1ccccc1)n2Cc1ccccc1,-3% (inactive)
10,CCOC(=O)C(NNc1ccccc1)C(c1ccccc1)[P+](c1ccccc1)(c1ccccc1)c1ccccc1 (centres undefined),94% (active)
11,CC(C)/C=C1\CCC(CN2CCOCC2)C1=O (centres undefined),18% (inactive)
12,CCc1cc2nc3c(=O)[nH]c(=O)nc-3n(CCN(CCO)CCO)c2cc1CC,10% (inactive)
13,c1ccc2c(c1)OCC(CN1CCN(CC3COc4ccccc4O3)CC1)O2 (centres undefined),36% (inactive)
14,CNC(C)C(=O)c1ccc2ccc3ccccc3c2c1 (centres undefined),-5% (inactive)
15,O=[N+]([O-])c1ccc(N=C(Cl)C(Cl)(c2ccccc2)c2ccccc2)cc1,11% (inactive)
16,O=[N+]([O-])c1ccc2c(c1)Cc1cc(Cl)ccc1-2,2% (inactive)
17,CCCCCCOC(=O)Nc1ccc(S(=O)(=O)N2CCCCC2)cc1,-9% (inactive)
18,CCCCCCCCCCCOc1cccc(N2C(N)=NC(N)=NC2(C)C)c1,99% (active)
19,O=Nc1c(NO)c2ccccc2c2ccccc12,-2% (inactive)
20,CCCCCCCCCCCCCCCCOS(=O)(=O)O,13% (inactive)

row,SMILES,growth inhibition
1,CCCCCCCCCCCCCCCCCC[N+](C)(C)Cc1ccc(C[N+](C)(C)CCCCCCCCCCCCCCCCCC)cc1,-3% (inactive)
2,NNc1ccc2ccccc2n1,1% (inactive)
3,Cc1cc(NC(=S)SCc2ccc(F)cc2)c([N+](=O)[O-])cc1C,36% (inactive)
4,COC(=O)/C(=C\c1cn(C(C)=O)c2ccccc12)P(=O)(OC)OC,5% (inactive)
5,O=C(Nc1ccccc1)c1ccccc1O,-2% (inactive)
6,CC(=O)c1c2c(cc3c1CC1(Cc4ccccc4C1=O)C3)CCC2 (centres undefined),-27% (inactive)
7,CC(=O)c1c(-c2ccco2)c(C#N)c(=S)n(C2OC(CO)C(O)C(O)C2O)c1-c1ccccc1 (centres undefined),-4% (inactive)
8,CC1(C)OC2C(CO)OC(n3ncc(=S)[nH]c3=O)C2O1 (centres undefined),-8% (inactive)
9,C=C(C)C1CC/C(C)=C/CCC2(C)OC2CC/C(CO)=C\C1O (centres undefined),80% (active)
10,CC(C)CCSc1ncnc2nc[nH]c12,-5% (inactive)
11,COC(=O)C1(Cc2ccc3c(c2)CCC3)Cc2ccc3c(c2C1O)CCC3 (centres undefined),-1% (inactive)
12,Nc1ccc(C(=O)NN2C(=O)C(Cl)C2c2cc(Br)cc(Br)c2O)cc1 (centres undefined),-12% (inactive)
13,COc1ccc(SC2=C(N(C)C(C)=O)C(=O)c3ccccc3C2=O)cc1,97% (active)
14,O=[N+]([O-])c1ccc(N/N=C/CCCCCCCCCCBr)c([N+](=O)[O-])c1,-2% (inactive)
15,O=C(c1ccccc1)c1cccc2ccccc12,-5% (inactive)
16,O=S1(=O)CCc2ccccc2C(Br)C1Br (centres undefined),7% (inactive)
17,CC(/C=N/NS(=O)(=O)c1ccc(C)cc1)=C(c1ccccc1)c1ccccc1,35% (inactive)
18,Cc1cc(CC(O)(C(F)(F)F)C(F)(F)F)cc(CC(O)(C(F)(F)F)C(F)(F)F)n1,5% (inactive)
19,O=S(=O)(c1cc(Cl)c(Cl)cc1Cl)N(CCCCCN(S(=O)(=O)c1cc(Cl)c(Cl)cc1Cl)S(=O)(=O)c1cc(Cl)c(Cl)cc1Cl)S(=O)(=O)c1cc(Cl)c(Cl)cc1Cl,-11% (inactive)
20,O=c1cc(-c2ccccc2)oc2ccc(-c3ccc4oc(-c5ccccc5)cc(=O)c4c3)cc12,7% (inactive)
